Source: publication PMC7862700, “An all-to-all approach to the identification of sequence-specific readers for epigenetic DNA modifications on cytosine”

Columns and labels:
Experiment in all cases: DAPPL (digital affinity profiling via proximity ligation, sequencing); 10 mM Tris-HCl pH 7.5, 50 mM NaCl, 1 mM DTT, 4% glycerol, room temperature, 30 min; GST-TFs on glutathione beads, 16-mer random dsDNA library, 0.1% formaldehyde crosslink after washing; high values mean tight binding
FLI1 = biological target: T1, FLI1 (Homo sapiens, UniProt Q01543 1-452); conditions: protein: recombinant; tags: N-terminal GST; dsDNA, one strand shown
T1 sequence: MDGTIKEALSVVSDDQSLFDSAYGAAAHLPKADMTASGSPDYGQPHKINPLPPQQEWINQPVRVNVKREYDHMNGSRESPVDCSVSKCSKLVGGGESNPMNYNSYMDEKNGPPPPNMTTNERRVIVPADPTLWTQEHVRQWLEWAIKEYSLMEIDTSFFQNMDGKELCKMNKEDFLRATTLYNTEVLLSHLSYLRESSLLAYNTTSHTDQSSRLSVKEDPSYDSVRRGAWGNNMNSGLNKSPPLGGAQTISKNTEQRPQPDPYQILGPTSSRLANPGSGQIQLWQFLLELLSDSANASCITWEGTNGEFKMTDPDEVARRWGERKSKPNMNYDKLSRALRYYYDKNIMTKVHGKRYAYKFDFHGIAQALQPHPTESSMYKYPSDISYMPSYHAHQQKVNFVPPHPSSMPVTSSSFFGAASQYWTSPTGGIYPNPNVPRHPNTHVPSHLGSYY
Method in brief: (§1)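 GST fusions of human transcription factors were expressed in yeast and captured with glutathione beads. Once given DNA barcodes and pooled alongside a tag-only sample, they were incubated for 30 min at room temperature with 200 nmole of a random double-stranded 16-mer DNA library in Tris/NaCl/DTT/glycerol buffer, then washed, crosslinked (0.1% formaldehyde), proximity-ligated, PCR-amplified and sequenced on an Illumina NextSeq500. The binding signal of each hexamer is its read frequency for a factor divided by its frequency for the tag-only sample.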

ELK1 = biological target: T2, ELK1 (Homo sapiens, UniProt P19419 1-428); conditions: protein: recombinant; tags: N-terminal GST; dsDNA, one strand shown
T2 sequence: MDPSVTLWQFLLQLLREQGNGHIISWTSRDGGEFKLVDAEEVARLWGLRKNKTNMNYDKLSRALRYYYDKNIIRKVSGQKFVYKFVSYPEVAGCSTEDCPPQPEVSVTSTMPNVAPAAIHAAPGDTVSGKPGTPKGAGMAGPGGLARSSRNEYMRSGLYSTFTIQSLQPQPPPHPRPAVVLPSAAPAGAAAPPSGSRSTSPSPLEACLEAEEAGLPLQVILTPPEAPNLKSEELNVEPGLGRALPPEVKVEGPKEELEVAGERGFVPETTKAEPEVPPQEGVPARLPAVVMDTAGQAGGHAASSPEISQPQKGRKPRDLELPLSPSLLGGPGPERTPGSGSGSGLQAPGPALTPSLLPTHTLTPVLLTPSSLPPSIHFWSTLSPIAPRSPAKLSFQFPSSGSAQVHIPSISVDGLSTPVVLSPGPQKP
Method in brief: as §1

GABPA = biological target: T3, GABPA (Homo sapiens, UniProt Q06546 1-454); conditions: protein: recombinant; tags: N-terminal GST; dsDNA, one strand shown
T3 sequence: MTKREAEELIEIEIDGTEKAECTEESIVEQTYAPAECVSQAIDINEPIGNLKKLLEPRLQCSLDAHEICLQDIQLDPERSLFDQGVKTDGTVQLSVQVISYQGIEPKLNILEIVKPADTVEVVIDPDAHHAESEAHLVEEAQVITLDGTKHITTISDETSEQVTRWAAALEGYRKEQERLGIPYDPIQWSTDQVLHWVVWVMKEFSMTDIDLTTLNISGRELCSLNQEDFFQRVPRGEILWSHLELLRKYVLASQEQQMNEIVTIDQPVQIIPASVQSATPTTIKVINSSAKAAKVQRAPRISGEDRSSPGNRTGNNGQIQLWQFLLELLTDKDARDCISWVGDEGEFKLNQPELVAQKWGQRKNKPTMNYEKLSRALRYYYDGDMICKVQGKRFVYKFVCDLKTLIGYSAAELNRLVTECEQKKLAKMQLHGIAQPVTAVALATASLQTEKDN
Method in brief: as §1

ERG = biological target: T4, ERG (Homo sapiens, UniProt P11308 1-479); conditions: protein: recombinant; tags: N-terminal GST; dsDNA, one strand shown
T4 sequence: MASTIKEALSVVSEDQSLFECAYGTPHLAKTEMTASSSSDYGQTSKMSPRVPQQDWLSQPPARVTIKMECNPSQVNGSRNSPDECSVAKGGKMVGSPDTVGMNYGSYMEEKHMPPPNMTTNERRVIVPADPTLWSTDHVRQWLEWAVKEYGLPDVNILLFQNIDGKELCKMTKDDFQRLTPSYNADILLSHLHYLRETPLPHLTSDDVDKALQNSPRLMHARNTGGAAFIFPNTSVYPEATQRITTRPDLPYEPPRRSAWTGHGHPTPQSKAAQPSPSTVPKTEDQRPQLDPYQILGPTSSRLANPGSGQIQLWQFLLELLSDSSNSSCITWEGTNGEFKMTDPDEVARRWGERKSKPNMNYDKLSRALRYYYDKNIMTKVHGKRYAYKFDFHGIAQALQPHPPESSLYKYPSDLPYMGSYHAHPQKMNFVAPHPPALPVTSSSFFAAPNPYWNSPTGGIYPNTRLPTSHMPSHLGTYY
Method in brief: as §1

ELF1 = ELF1 (Homo sapiens, UniProt P32519 1-619); conditions: protein: recombinant; tags: N-terminal GST; dsDNA, one strand shown
Chain of ELF1 (P32519 whole entry): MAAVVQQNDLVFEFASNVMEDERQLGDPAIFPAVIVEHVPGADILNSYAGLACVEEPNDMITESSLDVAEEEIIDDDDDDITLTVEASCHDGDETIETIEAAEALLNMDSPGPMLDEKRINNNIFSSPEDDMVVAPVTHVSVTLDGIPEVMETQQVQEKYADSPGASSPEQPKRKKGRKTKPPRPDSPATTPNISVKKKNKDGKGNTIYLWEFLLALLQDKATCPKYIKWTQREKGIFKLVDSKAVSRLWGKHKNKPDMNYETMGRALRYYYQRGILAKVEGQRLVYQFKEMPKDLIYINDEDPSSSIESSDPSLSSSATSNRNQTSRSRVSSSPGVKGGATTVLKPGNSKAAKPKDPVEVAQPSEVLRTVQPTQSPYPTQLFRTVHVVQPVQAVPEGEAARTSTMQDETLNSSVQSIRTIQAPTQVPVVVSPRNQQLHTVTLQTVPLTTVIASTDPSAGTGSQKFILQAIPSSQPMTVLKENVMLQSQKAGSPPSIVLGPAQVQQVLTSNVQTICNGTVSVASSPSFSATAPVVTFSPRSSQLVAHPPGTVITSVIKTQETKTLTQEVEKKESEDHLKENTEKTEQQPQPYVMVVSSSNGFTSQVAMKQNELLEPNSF
Method in brief: as §1

EHF = biological target: T5, EHF (Homo sapiens, UniProt Q9NZC4 1-300); conditions: protein: recombinant; tags: N-terminal GST; dsDNA, one strand shown
T5 sequence: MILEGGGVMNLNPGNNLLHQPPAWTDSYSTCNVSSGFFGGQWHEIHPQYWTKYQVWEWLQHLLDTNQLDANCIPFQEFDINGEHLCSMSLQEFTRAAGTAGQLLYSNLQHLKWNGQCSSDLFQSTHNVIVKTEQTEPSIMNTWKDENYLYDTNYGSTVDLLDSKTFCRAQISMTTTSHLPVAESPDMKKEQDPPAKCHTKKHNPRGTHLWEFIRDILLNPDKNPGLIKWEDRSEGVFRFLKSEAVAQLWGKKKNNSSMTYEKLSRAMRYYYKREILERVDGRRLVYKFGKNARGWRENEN
Method in brief: as §1

SPI1 = SPI1 (Homo sapiens, UniProt P17947 1-270); conditions: protein: recombinant; tags: N-terminal GST; dsDNA, one strand shown
Method in brief: as §1

SPIB = SPIB (Homo sapiens, UniProt Q01892 1-262); conditions: protein: recombinant; tags: N-terminal GST; dsDNA, one strand shown
Chain of SPIB (Q01892 whole entry): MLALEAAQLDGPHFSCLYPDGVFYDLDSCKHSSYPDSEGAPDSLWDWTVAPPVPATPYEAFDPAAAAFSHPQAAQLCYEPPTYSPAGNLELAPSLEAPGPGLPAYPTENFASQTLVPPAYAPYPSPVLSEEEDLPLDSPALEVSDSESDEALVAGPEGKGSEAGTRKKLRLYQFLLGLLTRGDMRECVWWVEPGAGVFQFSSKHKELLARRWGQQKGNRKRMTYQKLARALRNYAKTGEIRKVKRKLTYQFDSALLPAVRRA
Method in brief: as §1

ELK3 = biological target: T6, ELK3 (Homo sapiens, UniProt P41970 1-407); conditions: protein: recombinant; tags: N-terminal GST; dsDNA, one strand shown
T6 sequence: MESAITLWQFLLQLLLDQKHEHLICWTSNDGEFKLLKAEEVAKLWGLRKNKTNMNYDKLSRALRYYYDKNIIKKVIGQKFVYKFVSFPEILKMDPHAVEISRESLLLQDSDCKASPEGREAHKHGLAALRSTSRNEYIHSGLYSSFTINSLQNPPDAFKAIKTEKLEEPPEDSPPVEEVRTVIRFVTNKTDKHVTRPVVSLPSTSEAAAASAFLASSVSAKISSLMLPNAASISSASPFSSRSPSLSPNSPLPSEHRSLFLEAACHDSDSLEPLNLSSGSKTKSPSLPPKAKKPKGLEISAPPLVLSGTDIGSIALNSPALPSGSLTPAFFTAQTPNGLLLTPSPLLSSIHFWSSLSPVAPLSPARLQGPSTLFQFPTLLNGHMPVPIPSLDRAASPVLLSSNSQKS
Method in brief: as §1

FEV = biological target: T7, FEV (Homo sapiens, UniProt Q99581 1-238); conditions: protein: recombinant; tags: N-terminal GST; dsDNA, one strand shown
T7 sequence: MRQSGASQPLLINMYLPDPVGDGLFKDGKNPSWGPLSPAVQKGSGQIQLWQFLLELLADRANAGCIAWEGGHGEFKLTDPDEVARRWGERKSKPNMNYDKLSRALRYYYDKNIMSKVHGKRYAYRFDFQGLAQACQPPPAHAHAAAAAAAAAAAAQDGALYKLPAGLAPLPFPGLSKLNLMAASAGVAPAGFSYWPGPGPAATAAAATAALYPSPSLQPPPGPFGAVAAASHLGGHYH
Method in brief: as §1

ETV5 = ETV5 (Homo sapiens, UniProt P41161 1-510); conditions: protein: recombinant; tags: N-terminal GST; dsDNA, one strand shown
Chain of ETV5 (P41161 whole entry): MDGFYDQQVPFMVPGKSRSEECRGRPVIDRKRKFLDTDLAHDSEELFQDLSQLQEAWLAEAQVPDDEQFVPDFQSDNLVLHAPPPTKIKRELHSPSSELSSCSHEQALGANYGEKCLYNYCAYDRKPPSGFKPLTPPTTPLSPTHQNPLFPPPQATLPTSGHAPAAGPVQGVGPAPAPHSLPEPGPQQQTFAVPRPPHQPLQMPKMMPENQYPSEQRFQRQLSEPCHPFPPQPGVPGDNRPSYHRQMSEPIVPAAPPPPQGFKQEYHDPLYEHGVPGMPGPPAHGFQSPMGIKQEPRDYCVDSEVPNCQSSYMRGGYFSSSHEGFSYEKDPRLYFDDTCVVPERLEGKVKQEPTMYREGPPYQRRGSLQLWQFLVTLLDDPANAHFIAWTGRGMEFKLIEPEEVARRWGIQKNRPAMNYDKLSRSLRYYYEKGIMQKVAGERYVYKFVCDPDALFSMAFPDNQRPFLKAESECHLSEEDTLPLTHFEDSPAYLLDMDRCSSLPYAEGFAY
Method in brief: as §1

HSF1 = HSF1 (Homo sapiens, UniProt Q00613 1-529); conditions: protein: recombinant; tags: N-terminal GST; chain copies: 3; dsDNA, one strand shown
Chain of HSF1 (Q00613 whole entry): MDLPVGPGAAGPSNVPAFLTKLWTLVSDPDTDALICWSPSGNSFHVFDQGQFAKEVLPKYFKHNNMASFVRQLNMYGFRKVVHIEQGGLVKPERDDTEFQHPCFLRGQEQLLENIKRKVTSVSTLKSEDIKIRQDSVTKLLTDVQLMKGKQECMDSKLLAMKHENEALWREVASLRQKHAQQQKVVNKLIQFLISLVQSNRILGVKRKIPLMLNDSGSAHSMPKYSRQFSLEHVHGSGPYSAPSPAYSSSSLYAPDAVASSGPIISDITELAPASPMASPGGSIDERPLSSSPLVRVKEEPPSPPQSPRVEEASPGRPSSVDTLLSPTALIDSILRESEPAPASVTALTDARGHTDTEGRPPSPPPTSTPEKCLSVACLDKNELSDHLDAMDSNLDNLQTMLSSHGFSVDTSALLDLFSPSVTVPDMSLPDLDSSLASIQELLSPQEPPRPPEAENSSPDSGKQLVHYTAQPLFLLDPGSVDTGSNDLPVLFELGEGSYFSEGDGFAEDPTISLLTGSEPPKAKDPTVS
Method in brief: as §1

SPIC = biological target: T8, SPIC (Homo sapiens, UniProt Q8N5J4 1-248); conditions: protein: recombinant; tags: N-terminal GST; dsDNA, one strand shown
T8 sequence: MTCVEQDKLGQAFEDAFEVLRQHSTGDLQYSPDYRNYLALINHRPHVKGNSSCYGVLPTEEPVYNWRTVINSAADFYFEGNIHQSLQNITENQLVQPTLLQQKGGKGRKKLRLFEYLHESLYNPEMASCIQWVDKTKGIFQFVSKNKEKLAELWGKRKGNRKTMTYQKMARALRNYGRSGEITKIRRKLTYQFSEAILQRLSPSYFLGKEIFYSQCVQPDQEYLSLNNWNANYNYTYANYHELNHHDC
Method in brief: as §1

ELF4 = ELF4 (Homo sapiens, UniProt Q99607 1-663); conditions: protein: recombinant; tags: N-terminal GST; dsDNA, one strand shown
Chain of ELF4 (Q99607 whole entry): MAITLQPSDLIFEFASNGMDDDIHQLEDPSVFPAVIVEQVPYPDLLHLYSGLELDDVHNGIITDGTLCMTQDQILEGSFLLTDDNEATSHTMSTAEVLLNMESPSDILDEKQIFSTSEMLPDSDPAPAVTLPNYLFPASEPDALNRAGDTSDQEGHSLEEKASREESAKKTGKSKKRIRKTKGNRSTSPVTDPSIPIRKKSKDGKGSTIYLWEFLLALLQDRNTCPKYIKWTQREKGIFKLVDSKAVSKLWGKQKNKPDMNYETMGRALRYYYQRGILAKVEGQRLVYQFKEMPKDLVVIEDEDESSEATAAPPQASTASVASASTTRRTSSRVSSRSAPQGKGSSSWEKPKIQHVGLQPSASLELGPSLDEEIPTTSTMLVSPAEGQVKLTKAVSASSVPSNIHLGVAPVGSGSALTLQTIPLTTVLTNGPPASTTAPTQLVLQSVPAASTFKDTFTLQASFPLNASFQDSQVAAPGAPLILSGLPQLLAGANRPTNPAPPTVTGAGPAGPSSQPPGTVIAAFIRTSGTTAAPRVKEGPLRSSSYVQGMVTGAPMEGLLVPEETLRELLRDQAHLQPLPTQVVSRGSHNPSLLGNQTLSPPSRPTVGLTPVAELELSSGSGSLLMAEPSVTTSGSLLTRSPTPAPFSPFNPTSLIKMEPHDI
Method in brief: as §1

ELK4 = biological target: T9, ELK4 (Homo sapiens, UniProt P28324-2 1-405); conditions: protein: recombinant; tags: N-terminal GST; dsDNA, one strand shown
T9 sequence: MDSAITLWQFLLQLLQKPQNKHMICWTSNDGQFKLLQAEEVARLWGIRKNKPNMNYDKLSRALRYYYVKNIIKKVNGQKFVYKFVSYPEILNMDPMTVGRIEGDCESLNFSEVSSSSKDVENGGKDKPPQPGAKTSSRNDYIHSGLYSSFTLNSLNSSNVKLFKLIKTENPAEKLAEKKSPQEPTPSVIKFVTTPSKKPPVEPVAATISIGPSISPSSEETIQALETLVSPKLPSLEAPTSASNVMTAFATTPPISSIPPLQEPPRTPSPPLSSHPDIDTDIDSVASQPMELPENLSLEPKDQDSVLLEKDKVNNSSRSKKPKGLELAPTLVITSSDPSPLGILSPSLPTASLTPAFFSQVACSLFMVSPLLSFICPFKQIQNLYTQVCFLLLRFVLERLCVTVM
Method in brief: as §1

ETV2 = biological target: T10, ETV2 (Homo sapiens, UniProt O00321 1-342); conditions: protein: recombinant; tags: N-terminal GST; dsDNA, one strand shown
T10 sequence: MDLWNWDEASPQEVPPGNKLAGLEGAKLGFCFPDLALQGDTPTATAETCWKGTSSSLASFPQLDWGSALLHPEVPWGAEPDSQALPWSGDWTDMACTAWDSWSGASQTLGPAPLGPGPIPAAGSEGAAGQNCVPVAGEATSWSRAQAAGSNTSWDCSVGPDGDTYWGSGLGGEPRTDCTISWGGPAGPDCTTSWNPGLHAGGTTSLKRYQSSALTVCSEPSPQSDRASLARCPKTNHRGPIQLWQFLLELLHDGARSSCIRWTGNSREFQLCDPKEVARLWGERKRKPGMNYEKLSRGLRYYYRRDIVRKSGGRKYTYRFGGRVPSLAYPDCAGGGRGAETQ
Method in brief: as §1

ELF3 = biological target: T11, ELF3 (Homo sapiens, UniProt P78545 1-371); conditions: protein: recombinant; tags: N-terminal GST; dsDNA, one strand shown
T11 sequence: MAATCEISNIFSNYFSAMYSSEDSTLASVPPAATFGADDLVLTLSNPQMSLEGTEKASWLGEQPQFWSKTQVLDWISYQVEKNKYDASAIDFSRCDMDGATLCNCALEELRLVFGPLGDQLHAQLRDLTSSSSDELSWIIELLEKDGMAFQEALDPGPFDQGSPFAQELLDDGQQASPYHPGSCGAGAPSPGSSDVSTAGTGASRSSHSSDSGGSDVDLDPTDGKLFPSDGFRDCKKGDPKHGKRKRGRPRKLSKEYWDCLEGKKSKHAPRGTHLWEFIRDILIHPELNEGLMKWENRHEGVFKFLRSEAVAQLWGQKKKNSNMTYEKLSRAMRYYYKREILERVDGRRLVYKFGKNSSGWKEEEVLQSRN
Method in brief: as §1

CRX = CRX (Homo sapiens, UniProt O43186 1-299); conditions: protein: recombinant; tags: N-terminal GST; dsDNA, one strand shown
Chain of CRX (O43186 whole entry): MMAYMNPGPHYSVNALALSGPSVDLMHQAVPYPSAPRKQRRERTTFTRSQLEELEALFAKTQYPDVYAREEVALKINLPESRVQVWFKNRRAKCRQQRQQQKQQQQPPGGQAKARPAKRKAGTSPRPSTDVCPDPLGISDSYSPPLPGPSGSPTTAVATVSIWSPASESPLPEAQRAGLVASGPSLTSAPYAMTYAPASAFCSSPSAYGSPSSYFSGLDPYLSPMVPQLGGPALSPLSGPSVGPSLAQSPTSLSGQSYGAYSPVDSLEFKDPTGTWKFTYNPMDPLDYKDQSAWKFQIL
Method in brief: as §1

ETV1 = ETV1 (Homo sapiens, UniProt P50549 1-477); conditions: protein: recombinant; tags: N-terminal GST; dsDNA, one strand shown
Chain of ETV1 (P50549 whole entry): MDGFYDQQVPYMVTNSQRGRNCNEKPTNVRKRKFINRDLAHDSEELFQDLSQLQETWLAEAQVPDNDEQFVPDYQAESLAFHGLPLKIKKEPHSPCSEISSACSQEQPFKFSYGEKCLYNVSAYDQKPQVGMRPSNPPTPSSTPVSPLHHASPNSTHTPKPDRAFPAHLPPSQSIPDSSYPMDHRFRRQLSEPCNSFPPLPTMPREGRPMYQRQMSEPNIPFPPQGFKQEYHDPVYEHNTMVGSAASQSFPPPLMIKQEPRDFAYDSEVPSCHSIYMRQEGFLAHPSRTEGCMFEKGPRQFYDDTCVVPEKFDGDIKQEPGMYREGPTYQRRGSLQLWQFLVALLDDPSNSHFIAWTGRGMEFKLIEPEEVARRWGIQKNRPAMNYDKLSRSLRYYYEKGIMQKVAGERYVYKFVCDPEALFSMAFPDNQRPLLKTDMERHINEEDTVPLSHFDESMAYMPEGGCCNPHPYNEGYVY
Method in brief: as §1

Question: Which results are given for CCGTAA?
Answer: binding signal (FLI1): 1.09 fold enrichment (6-mer frequency, TF over GST control); binding signal (ELK1): 1.1 fold enrichment (6-mer frequency, TF over GST control); binding signal (GABPA): 1.1 fold enrichment (6-mer frequency, TF over GST control); binding signal (ERG): 1.14 fold enrichment (6-mer frequency, TF over GST control); binding signal (ELF1): 1.09 fold enrichment (6-mer frequency, TF over GST control); binding signal (EHF): 1.17 fold enrichment (6-mer frequency, TF over GST control); binding signal (SPI1): 1.13 fold enrichment (6-mer frequency, TF over GST control); binding signal (SPIB): 1.06 fold enrichment (6-mer frequency, TF over GST control); binding signal (ELK3): 1.14 fold enrichment (6-mer frequency, TF over GST control); binding signal (FEV): 1.07 fold enrichment (6-mer frequency, TF over GST control); binding signal (ETV5): 1.06 fold enrichment (6-mer frequency, TF over GST control); binding signal (HSF1): 1.09 fold enrichment (6-mer frequency, TF over GST control); binding signal (SPIC): 1.03 fold enrichment (6-mer frequency, TF over GST control); binding signal (ELF4): 1.14 fold enrichment (6-mer frequency, TF over GST control); binding signal (ELK4): 1.15 fold enrichment (6-mer frequency, TF over GST control); binding signal (ETV2): 1.2 fold enrichment (6-mer frequency, TF over GST control); binding signal (ELF3): 1.1 fold enrichment (6-mer frequency, TF over GST control); binding signal (CRX): 1.27 fold enrichment (6-mer frequency, TF over GST control); binding signal (ETV1): 1.05 fold enrichment (6-mer frequency, TF over GST control)
